Shown are actives, neighbours in structure and some others; about 2.3% of the full set was active somewhere.
CHO-K1 Ca antag: M1 antagonist counterscreen hit in parental CHO-K1 cells | ATP-induced calcium, Fluo-8 fluorescence | inhibition, % at 3 µM | 0.6% of 360,000 active | AID 602250;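 active means inhibition above a per-plate cutoff, the plate's mean sample inhibition plus 3 SD, cut at about 24% in these data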
M1 PAM: potentiates human M1 receptor response to acetylcholine. CHO-K1 hM1, Fluo-8 calcium fluorescence, ACh EC20; 0% = ACh EC20, 100% = maximal ACh. activation, % at 3 µM. 0.088% of 360,000 active; in the data active means activation above about 19%, passing the limit was not always enough
Target sequence (P11229 whole entry, looked up): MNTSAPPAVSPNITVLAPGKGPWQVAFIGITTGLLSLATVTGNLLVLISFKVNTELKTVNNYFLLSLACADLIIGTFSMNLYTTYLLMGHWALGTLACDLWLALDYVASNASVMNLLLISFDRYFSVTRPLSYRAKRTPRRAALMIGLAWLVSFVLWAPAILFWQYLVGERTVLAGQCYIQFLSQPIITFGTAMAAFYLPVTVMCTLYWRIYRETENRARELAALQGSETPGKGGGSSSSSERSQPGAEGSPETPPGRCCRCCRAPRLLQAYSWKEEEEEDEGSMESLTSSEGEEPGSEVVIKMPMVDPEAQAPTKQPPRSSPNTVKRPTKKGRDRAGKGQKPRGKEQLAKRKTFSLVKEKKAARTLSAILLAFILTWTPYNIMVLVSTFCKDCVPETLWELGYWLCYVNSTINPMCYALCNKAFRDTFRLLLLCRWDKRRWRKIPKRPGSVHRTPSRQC
CHO-K1 Ca PAM: nonselective activator or artifact in parental CHO-K1 calcium assay. 0.02% of 360,000 active. ATP EC20, Fluo-8 calcium fluorescence; 0% at ATP EC20, 100% at ATP max. AID 602247. activation, % at 3 µM;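 active means activation above the run cutoff, the mean activation of all test compounds plus 3 SD, cut at about 40% in these data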;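 further: peak over basal fluorescence ratio in a 140 s read after ATP addition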
M1 ag: human M1 muscarinic receptor agonism; P11229; CHO-K1 hM1, Fluo-8 calcium fluorescence, agonist mode; 0% DMSO, 100% acetylcholine EC100; activation, % at 3 µM; 0.33% of 360,000 active;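 active means activation above the run's mean compound activation plus 3 SD, cut at about 16% in these data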;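 further: peak over basal fluorescence ratio within a 140 s kinetic read after compound addition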
CHRM1 antagonist: human CHRM1 antagonism; P11229; CHO-K1 hM1, Fluo-8 calcium fluorescence, ACh EC80 antagonist; inhibition, % at 3 µM; 1.3% of 360,000 active;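 active means percent inhibition above its own plate's cutoff, namely the mean of that plate's compound wells plus 3 SD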;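 further: peak over basal fluorescence ratio during 140 s after agonist addition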
M1 ag parental: counter-screen for M1 agonists: effect in parental CHO-K1 cells; Fluo-8 calcium fluorescence; scaled to maximal ATP response, vehicle zero; activation, % at 3 µM; 0.48% of 360,000 active; AID 602248; in the data active means activation above about 15%;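 further: untransfected CHO-K1 host cells lacking M1 receptor as counterscreen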
Hits are given with their value; n = inactive; x = no result shown.

SMILES | CHO-K1 Ca antag | M1 PAM | CHO-K1 Ca PAM | M1 ag | CHRM1 antagonist | M1 ag parental
C=CCS/C(N)=N\N=C\c1cc(Br)cc([N+](=O)[O-])c1O | n | n | n | n | n | n
Cn1ncc([N+](=O)[O-])c1C(=O)N/N=C/c1ccc(F)cc1 | n | n | n | n | n | n
O=C(Nc1ccncc1)c1ccc(Cl)c(S(=O)(=O)N2CCCCC2)c1 | n | n | n | n | n | n
CCN(CC(=O)Nc1ccc2c(c1)OCCO2)C(=O)COc1ccc(C(C)=O)cc1 | n | n | n | n | n | n
CCCCCCCOC(=O)C[N+](C)(C)CCOC1CC2CCC1(C)C2(C)C (stereo unspecified) | n | n | n | n | n | 27
COC(=O)CNC(=O)c1ccccc1C | 26 | n | n | n | n | n
Oc1ccccc1N=Cc1c(O)ccc2ccccc12 | n | n | n | 22 | n | n
COC(C[C@H]1O[C@H]1[C@H](O)COCc1ccccc1)OC | n | n | n | n | n | n
CCn1c(CCC(=O)O)nc2cc(S(=O)(=O)N(C)C)ccc21 | 30 | n | n | n | n | n
COc1cccc(CN2CC(C(=O)NCCN3CCOC3=O)CCC2=O)c1 (stereo unspecified) | n | n | n | n | n | n
Cc1c(OCC(=O)N2CCN(c3ccccc3)CC2)ccc2c3c(c(=O)oc12)CCCC3 | 25 | n | n | n | n | n
CC1CN(Cc2ccccc2)C(C)CC1O (stereo unspecified) | n | n | n | n | n | n
COc1ccc(C2(c3ccc(OC)cc3)NC(=O)N(CC(=O)Nc3ccccc3)C2=O)cc1 | n | n | n | n | n | 15.5
CCOC(=O)CSc1nc2sc3c(c2c(=O)n1C1CCCCC1)CCN(C)C3 | n | n | n | n | 24 | n
COc1ccc(/C=N/NC(=O)/C(=C/c2ccccc2)CCO)cc1 | n | 29.0 | n | n | n | n
O=C1CC(N2CCN(Cc3ccc4c(c3)OCO4)CC2)C(=O)N1c1ccccc1 (stereo unspecified) | n | n | n | n | n | n
O=C(Nc1cc(Sc2ccccn2)cc([N+](=O)[O-])c1)c1ccc([N+](=O)[O-])cc1 | n | n | n | n | 23.7 | n
O=[N+]([O-])c1ccc(/C=C/C2=NN(c3ccccc3)C(c3ccco3)C2)o1 (stereo unspecified) | 39 | n | n | 66 | 60 | 38
CCC(=O)N1CCC1(C)C(=O)Nc1cc(OC)ccc1OC (stereo unspecified) | n | n | n | n | n | n
Cc1c(C(C)C)c(=O)n(-c2ccc(S(=O)(=O)NCc3ccccc3)cc2)n1C | 25 | n | n | n | 34 | n
Cc1ccc(C(C)C)c(OCCCCCN2CCOCC2)c1 | n | n | n | n | 68.5 | n
CCN(CC)C1CCN(C(=O)c2cc(COc3ccc(F)cc3Cl)on2)C1 (stereo unspecified) | n | n | n | n | 70 | n
CCCC(C(=O)Nc1ccc2c(C)cc(=O)oc2c1)c1ccccc1 (stereo unspecified) | n | n | n | n | n | n
COc1ccc(S(=O)(=O)N2CCN(c3nn(C)c(=O)n(C)c3=O)CC2)cc1 | n | n | n | n | n | n
CN(CCCNC(=O)c1cccc(N2CCCC2=O)c1)c1ccccc1 | n | n | n | n | 30 | n
SMILES | CHO-K1 Ca antag | M1 PAM | CHO-K1 Ca PAM | M1 ag | CHRM1 antagonist | M1 ag parental
COc1ccc(Cl)cc1NC(=O)NC(C)c1ccncc1 (stereo unspecified) | 28.5 | n | n | n | n | n
C=CCNC(=O)CN1C(=O)NC(C)(c2ccc(OC)cc2)C1=O (stereo unspecified) | n | n | n | n | n | n
CCCCCCOC(=O)C[N+](C)(C)CCOC1CC2CCC1(C)C2(C)C (stereo unspecified) | n | n | n | n | n | n
O=C(Nc1ccc(-c2nc3ccc(NC(=O)c4cccs4)cc3[nH]2)cc1)c1cccs1 | n | n | n | n | 38 | n
Cc1[nH]nc2c1C(=O)CC(C)(C)C2 | n | 21.0 | n | n | n | n
COc1ccc(-n2c(CN3CCN(c4ccccn4)CC3)nc3ccc([N+](=O)[O-])cc3c2=O)c(OC)c1 | n | n | n | n | n | n
Cc1cc(NS(=O)(=O)c2ccc(NC(=O)c3cnc(Cl)c(Cl)c3)cc2)nc(C)n1 | n | n | n | n | n | n
COC(=O)c1ccc(C(=O)OC)c(NC(=O)C2CC(=O)N(C3CCCC3)C2)c1 (stereo unspecified) | n | n | n | n | n | n
O=C(Nc1ccccn1)c1cccs1 | n | n | n | n | n | n
CC(C)N(CC#CCC1(O)c2ccccc2-c2ccccc21)CCO | n | n | n | n | n | n
CN(C)CC(c1ccccc1)c1ccccc1 | n | n | n | n | n | n
O=CN1Cc2[nH]c3ccccc3c2N(c2ccc(Cl)cc2)C1=O | 27 | n | n | n | n | n
COCCNC(=O)c1ccc(N2CC3CC(C2)c2cccc(=O)n2C3)c(NC(=O)c2cc(OC)cc(OC)c2)c1 (stereo unspecified) | n | n | n | n | n | n
C=C1CC[C@@]23CC[C@]4(C)[C@@](OC2=O)([C@@H]3C1)[C@H]1O[C@H]1C1[C@@]2(C)CC[C@H](O)C(C)(C)C2CC[C@]14C (stereo partly specified) | n | n | n | n | n | n
CC(=O)Nc1ccc(C(=O)N2CCCCC2c2cc(C(=O)N3CCOCC3)no2)cc1 (stereo unspecified) | n | n | n | n | n | n
CN(Cc1ccccc1)C(=O)CSc1nnc(-c2ccco2)n1-c1ccccc1 | n | n | n | n | n | n
O=C(N/N=C/CCc1ccccc1)c1ccc(CN2c3cccc4cccc(c34)S2(=O)=O)cc1 | n | n | n | 21 | n | n
O=C(O)CCCC(=O)Nc1nc(-c2ccc(F)cc2)cs1 | n | n | n | n | n | n
CC1(C)C(=O)Nc2ccccc2N1C(=O)COC(=O)c1ccc(Cl)c(S(=O)(=O)NCc2ccccc2)c1 | n | n | n | n | 30.1 | n
O=C(NC(=S)NCCC1=CCCCC1)c1ccccc1Br | n | n | n | n | n | n
CC(C)Cn1c(N)c(C(=O)COC(=O)CC23CC4CC(CC(C4)C2)C3)c(=O)n(C)c1=O | n | n | n | n | 33 | n
Cc1cccn2c(=O)c(/C=C(\C#N)C(=O)NCc3ccco3)c(N3CCCC(C)C3)nc12 (stereo unspecified) | n | n | n | n | n | n
CC(C)Cn1c(N)c(C(=O)COC(=O)COc2cccc(C(F)(F)F)c2)c(=O)n(C)c1=O | n | n | n | n | 32 | 15
Cc1cc(/C=C2\C(=N)N3N=C(c4ccco4)SC3=NC2=O)c(C)n1Cc1ccccc1 | n | n | n | 42 | 52 | n
CCOC(=O)Cn1c(=O)oc2cc(S(=O)(=O)NC3CCCCC3)ccc21 | n | n | n | n | 32 | n
